Test results reported in the supplement of paper PMC7411054.
Structures can show the parent of a compound that is named as a salt.

Experiments:
Test in all cases: phenotypically active (imaging signature differs from DMSO and reproducible) at any of 0.3-9 uM (binary (1 = active, 0 = inactive)); higher = active
Settings in all cases: treatment time: 24 h
A549-ACTB-RAB5A = test system: A549-ACTB-RAB5A
Summary of the method: (§1)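 The reporter lines, fifteen in total and built by gene editing in A549, HepG2 and WPMY1 cells, used BFP for segmentation alongside GFP and RFP/FusionRed markers. Each was treated at 0.3, 1, 3 or 9 µM for 24 h in four wells and then imaged live, with live-cell features normalised to solvent control wells. Deviation meant ≥3 of 4 wells beyond the 95th percentile of control Euclidean distances; reproducibility meant a median replicate Pearson correlation above the 95th percentile of non-replicates. Only conditions meeting both were scored as phenotypically active.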

A549-CANX-COX4 = test system: A549-CANX-COX4
Summary of the method: as §1

A549-GM130-SQSTM1 = test system: A549-GM130-SQSTM1
Summary of the method: as §1

A549-TP53BP1-CLTA = test system: A549-TP53BP1-CLTA
Summary of the method: as §1

A549-TUBA1B-RELA = test system: A549-TUBA1B-RELA
Summary of the method: as §1

HepG2-ACTB-RAB5A = test system: HepG2-ACTB-RAB5A
Summary of the method: as §1

HepG2-CANX-COX4 = test system: HepG2-CANX-COX4
Summary of the method: as §1

HepG2-GM130-SQSTM1 = test system: HepG2-GM130-SQSTM1
Summary of the method: as §1

HepG2-TP53BP1-CLTA = test system: HepG2-TP53BP1-CLTA
Summary of the method: as §1

HepG2-TUBA1B-RELA = test system: HepG2-TUBA1B-RELA
Summary of the method: as §1

WPMY1-ACTB-RAB5A = test system: WPMY1-ACTB-RAB5A
Summary of the method: as §1

WPMY1-CANX-COX4 = test system: WPMY1-CANX-COX4
Summary of the method: as §1

WPMY1-GM130-SQSTM1 = test system: WPMY1-GM130-SQSTM1
Summary of the method: as §1

WPMY1-TP53BP1-CLTA = test system: WPMY1-TP53BP1-CLTA
Summary of the method: as §1

WPMY1-TUBA1B-RELA = test system: WPMY1-TUBA1B-RELA
Summary of the method: as §1

Measured: phenotypically active

CO/N=C/C1=CCCN(C)C1 [Milameline hydrochloride]
inactive: A549-ACTB-RAB5A 0 | A549-CANX-COX4 0 | A549-GM130-SQSTM1 0 | A549-TP53BP1-CLTA 0 | A549-TUBA1B-RELA 0 | HepG2-ACTB-RAB5A 0 | HepG2-CANX-COX4 0 | HepG2-GM130-SQSTM1 0 | HepG2-TP53BP1-CLTA 0 | HepG2-TUBA1B-RELA 0 | WPMY1-ACTB-RAB5A 0 | WPMY1-CANX-COX4 0 | WPMY1-GM130-SQSTM1 0 | WPMY1-TP53BP1-CLTA 0 | WPMY1-TUBA1B-RELA 0

Brc1c(Br)c(Br)c2[nH]nnc2c1Br
inactive: A549-ACTB-RAB5A 0 | A549-CANX-COX4 0 | A549-GM130-SQSTM1 0 | A549-TP53BP1-CLTA 0 | A549-TUBA1B-RELA 0 | HepG2-ACTB-RAB5A 0 | HepG2-CANX-COX4 0 | HepG2-GM130-SQSTM1 0 | HepG2-TP53BP1-CLTA 0 | HepG2-TUBA1B-RELA 0 | WPMY1-ACTB-RAB5A 0 | WPMY1-CANX-COX4 0 | WPMY1-GM130-SQSTM1 0 | WPMY1-TP53BP1-CLTA 0 | WPMY1-TUBA1B-RELA 0

CC(C)(C#N)c1cc(Cn2cncn2)cc(C(C)(C)C#N)c1 [Anastrozole]
inactive: A549-ACTB-RAB5A 0 | A549-CANX-COX4 0 | A549-GM130-SQSTM1 0 | A549-TP53BP1-CLTA 0 | A549-TUBA1B-RELA 0 | HepG2-ACTB-RAB5A 0 | HepG2-CANX-COX4 0 | HepG2-GM130-SQSTM1 0 | HepG2-TP53BP1-CLTA 0 | HepG2-TUBA1B-RELA 0 | WPMY1-ACTB-RAB5A 0 | WPMY1-CANX-COX4 0 | WPMY1-GM130-SQSTM1 0 | WPMY1-TP53BP1-CLTA 0 | WPMY1-TUBA1B-RELA 0

CC[N@@+]1(C)[C@@H]2CC[C@H]1C[C@@H](OC(=O)[C@]1(c3ccccc3)CC[C@H](C(=O)O[C@H]3C[C@H]4CC[C@@H](C3)[N@+]4(C)CC)c3ccccc31)C2 [beta- Belladonnine dichloroethylate]
inactive: A549-ACTB-RAB5A 0 | A549-CANX-COX4 0 | A549-GM130-SQSTM1 0 | A549-TP53BP1-CLTA 0 | A549-TUBA1B-RELA 0 | HepG2-ACTB-RAB5A 0 | HepG2-CANX-COX4 0 | HepG2-GM130-SQSTM1 0 | HepG2-TP53BP1-CLTA 0 | HepG2-TUBA1B-RELA 0 | WPMY1-ACTB-RAB5A 0 | WPMY1-CANX-COX4 0 | WPMY1-GM130-SQSTM1 0 | WPMY1-TP53BP1-CLTA 0 | WPMY1-TUBA1B-RELA 0

N=C(N)NC(=O)Cc1c(Cl)cccc1Cl [guanfacine]
inactive: A549-ACTB-RAB5A 0 | A549-CANX-COX4 0 | A549-GM130-SQSTM1 0 | A549-TP53BP1-CLTA 0 | A549-TUBA1B-RELA 0 | HepG2-ACTB-RAB5A 0 | HepG2-CANX-COX4 0 | HepG2-GM130-SQSTM1 0 | HepG2-TP53BP1-CLTA 0 | HepG2-TUBA1B-RELA 0 | WPMY1-ACTB-RAB5A 0 | WPMY1-CANX-COX4 0 | WPMY1-GM130-SQSTM1 0 | WPMY1-TP53BP1-CLTA 0 | WPMY1-TUBA1B-RELA 0

O=C(/C=C/c1ccc(O)c(O)c1)O[C@@H]1C[C@](O)(C(=O)O)C[C@@H](O)[C@H]1O [Chlorogenic acid]
inactive: A549-ACTB-RAB5A 0 | A549-CANX-COX4 0 | A549-GM130-SQSTM1 0 | A549-TP53BP1-CLTA 0 | A549-TUBA1B-RELA 0 | HepG2-ACTB-RAB5A 0 | HepG2-CANX-COX4 0 | HepG2-GM130-SQSTM1 0 | HepG2-TP53BP1-CLTA 0 | HepG2-TUBA1B-RELA 0 | WPMY1-ACTB-RAB5A 0 | WPMY1-CANX-COX4 0 | WPMY1-GM130-SQSTM1 0 | WPMY1-TP53BP1-CLTA 0 | WPMY1-TUBA1B-RELA 0
